Test results published in PubChem BioAssay (NCATS).
Results filed as inconclusive are left out. Entries that show only a call come without a potency. The source made the active and inactive calls. Calls come from the whole dose curve; as a rule, active = well fitted inhibition curve with a large enough effect; inconclusive = small, poorly fitted or top-dose-only effect; inactive = flat fitted curve, though single readings scatter.

What was measured:
Experiment in all cases: qHTS profiling for inhibitors of Plasmodium falciparum proliferation (AID 504749); note: nearly all actives have a fitted effect of over 60% in size
Details in all cases: P. falciparum in erythrocytes, SYBR Green DNA, 72 h; series mostly up to 28.7 µM
3D7 = test system: 3D7
Method in brief: (§1)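 Parasite proliferation within erythrocytes, 72 h exposure. Endpoint: SYBR Green I fluorescence after overnight lysis at room temperature. Controls: 0.29 uM artemisinin, DMSO.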

7G8 = test system: 7G8
Method in brief: as §1

AA1029 = test system: AA1029
Method in brief: as §1

AS120 = test system: AS120
Method in brief: as §1

ATS189 = test system: ATS189
Method in brief: as §1

ATS95 = test system: ATS95
Method in brief: as §1

C2A = test system: C2A
Method in brief: as §1

CP185 = test system: CP185
Method in brief: as §1

CP191 = test system: CP191
Method in brief: as §1

CP192 = test system: CP192
Method in brief: as §1
Potency is the fitted concentration of half-maximal effect.

SMILES	Potency (3D7)	Potency (7G8)	Potency (AA1029)	Potency (AS120)	Potency (ATS189)	Potency (ATS95)	Potency (C2A)	Potency (CP185)	Potency (CP191)	Potency (CP192)
CCCCCCCCCCCCCCCCCC(=O)OC[C@@H](O)[C@H]1OC[C@H](O)[C@H]1O	inactive	inactive	inactive	inactive	inactive	inactive	inactive	inactive	inactive	inactive
OCCOCCOCCO	inactive	inactive	inactive	inactive	inactive	inactive	inactive	inactive	inactive	
NC(=S)NS(=O)(=O)c1ccc(N)cc1	inactive	inactive	inactive	inactive	inactive	inactive	inactive	inactive	inactive	inactive
FC(F)(F)C(F)(F)C(F)(F)C(F)(F)C(F)(F)C(F)(F)F	inactive	inactive	inactive	inactive	inactive	inactive	inactive	inactive	inactive	inactive
CC(C)Cc1ccc([C@@H](C)C(=O)NS(C)(=O)=O)cc1	inactive	inactive	inactive	inactive	inactive	inactive	inactive	inactive	inactive	inactive
CCN(CC)C(=S)S	inactive	inactive	inactive	inactive	inactive	inactive	inactive	inactive	inactive	inactive
O=S(=O)(O)CCCS(=O)(=O)O	inactive	inactive	inactive	inactive	inactive	inactive	inactive	inactive	inactive	inactive
Oc1cc(O)cc(O)c1	inactive	inactive	inactive	inactive	inactive	inactive	inactive	inactive	inactive	inactive
C[Se]CC[C@H](N)C(=O)O	inactive	inactive	inactive	inactive	inactive	inactive	inactive	inactive	inactive	inactive
CC(=O)[O][Al][O]C(C)=O	inactive	inactive	inactive	inactive	inactive	inactive	inactive	inactive	inactive	
Cn1cc(NC(=O)c2cc(NC(=O)c3cc(NC=O)cn3C)cn2C)cc1C(=O)NCCC(=N)N	10 µM (active)	0.316 µM (active)	7.08 µM (active)	7.08 µM (active)	11.2 µM (active)	6.31 µM (active)	7.94 µM (active)	11.2 µM (active)	10 µM (active)	
CC(C)CCC[C@@H](C)[C@H]1CC[C@H]2[C@@H]3CC[C@@H]4C[C@H](O)CC[C@]4(C)[C@H]3CC[C@]12C	inactive	inactive	inactive	inactive	inactive	inactive	inactive	inactive	inactive	inactive
Cc1ccccn1	inactive	inactive	inactive	inactive	inactive	inactive	inactive	inactive	inactive	inactive
Cc1ccc(C(C)(C)c2ccc(C)cc2)cc1	inactive	inactive	inactive	inactive	inactive	inactive	inactive	inactive	inactive	inactive
C[C@H](N)C(=O)N[C@@H](C)P(=O)(O)O	inactive	inactive	inactive	inactive	inactive	inactive	inactive	inactive	inactive	inactive
CC(C)(C)CC(C)(C)c1cc(Cc2cc(C(C)(C)CC(C)(C)C)cc(-n3nc4ccccc4n3)c2O)c(O)c(-n2nc3ccccc3n2)c1	inactive	inactive	inactive	inactive	inactive	inactive	inactive	inactive	inactive	inactive
CC(C)(CO)[C@@H](O)C(=O)NCCC(=O)NCCSSCCNC(=O)CCNC(=O)[C@H](O)C(C)(C)CO	inactive	inactive	inactive	inactive	inactive	inactive	inactive	inactive	inactive	inactive
CCOC(=O)[C@@H](N)CS	inactive	inactive	inactive	inactive	inactive	inactive	inactive	inactive	inactive	inactive
COc1cc2c(cc1OC)[C@@H](Cc1cc(OC)c(OC)c(OC)c1)[N+](C)(CCCOC(=O)CC/C=C/CCC(=O)OCCC[N+]1(C)CCc3cc(OC)c(OC)cc3[C@H]1Cc1cc(OC)c(OC)c(OC)c1)CC2 (stereo partly specified)	inactive	inactive	inactive	inactive	inactive	inactive	inactive	inactive	inactive	inactive
CC[C@H]1OC(=O)[C@H](C)[C@@H](O[C@H]2C[C@@](C)(OC)[C@@H](O)[C@H](C)O2)[C@H](C)[C@@H](O[C@@H]2O[C@H](C)C[C@H](N(C)C)[C@H]2O)[C@](C)(O)C[C@@H](C)CN(C)[C@H](C)[C@@H](O)[C@]1(C)O	inactive	12.6 µM (active)	4.47 µM (active)	5.01 µM (active)	12.6 µM (active)	7.94 µM (active)	4.47 µM (active)	5.01 µM (active)		
COc1cc(NCCCC(C)N)c2ncccc2c1 (stereo unspecified)	2 µM (active)	0.224 µM (active)	12.6 µM (active)	3.16 µM (active)	11.2 µM (active)	11.2 µM (active)	10 µM (active)	11.2 µM (active)	5.01 µM (active)	
O=C(O)c1cc(N=Nc2ccc(O)c(C(=O)O)c2)ccc1O	inactive	inactive	inactive	inactive	inactive	inactive	inactive	inactive	inactive	inactive

SMILES	Potency (3D7)	Potency (7G8)	Potency (AA1029)	Potency (AS120)	Potency (ATS189)	Potency (ATS95)	Potency (C2A)	Potency (CP185)	Potency (CP191)	Potency (CP192)
O=P(O)(O)OC[C@H](O)CO	inactive	inactive	inactive	inactive	inactive	inactive	inactive	inactive	inactive	inactive
[O-][N+](=Nc1ccccc1)c1ccccc1	inactive	inactive	inactive	inactive	inactive	inactive	inactive	inactive	inactive	inactive
CC(CNC(=O)c1cccnc1)NC(=O)c1cccnc1 (stereo unspecified)	inactive	inactive	inactive	inactive	inactive	inactive	inactive	inactive	inactive	inactive
CC1CC(OC(=O)C(O)c2ccccc2)CC(C)(C)C1 (stereo unspecified)	inactive	inactive	inactive	inactive	inactive	inactive	inactive	inactive	inactive	
O=C(O)Cc1cc(I)c(Oc2ccc(O)c(I)c2)c(I)c1	inactive	inactive	inactive	inactive	inactive	inactive	inactive	inactive	inactive	inactive
COc1ccc(C(=O)CCC(=O)O)c2ccccc12	inactive	inactive	inactive	inactive	inactive	inactive	inactive	inactive	inactive	inactive
O=C(O)/C=C/c1ccccc1	inactive	inactive	inactive	inactive	inactive	inactive	inactive	inactive	inactive	inactive
NCC[C@H](O)C(=O)N[C@@H]1C[C@H](N)[C@@H](O[C@H]2O[C@H](CN)[C@@H](O)[C@H](O)[C@H]2O)[C@H](O)[C@H]1O[C@H]1O[C@H](CO)[C@@H](O)[C@H](N)[C@H]1O	inactive	inactive	inactive	inactive	inactive	inactive	inactive	inactive	inactive	inactive
CCOC(=O)c1c[nH]c2cc(OCC(C)C)c(OCC(C)C)cc2c1=O	0.126 µM (active)	0.0708 µM (active)	0.0794 µM (active)	0.0447 µM (active)	0.0631 µM (active)	0.0891 µM (active)	0.199 µM (active)	0.1 µM (active)	0.0501 µM (active)	
Cc1cc(-c2ccc(N=Nc3ccc4c(S(=O)(=O)O)cc(S(=O)(=O)O)c(N)c4c3O)c(C)c2)ccc1N=Nc1ccc2c(S(=O)(=O)O)cc(S(=O)(=O)O)c(N)c2c1O	inactive	inactive	inactive	inactive	inactive	inactive	inactive	inactive	inactive	inactive
NC(N)=O	inactive	inactive	inactive	inactive	inactive	inactive	inactive	inactive	inactive	inactive
CCN(CC)C(=O)c1cccnc1	inactive	inactive	inactive	inactive	inactive	inactive	inactive	inactive	inactive	inactive
CCN(CC)CCCC(C)Nc1cc(/C=C/c2ccccc2Cl)nc2cc(Cl)ccc12 (stereo unspecified)	1.41 µM (active)	0.794 µM (active)	2.24 µM (active)	2 µM (active)	3.55 µM (active)	2.51 µM (active)	1.12 µM (active)	2.82 µM (active)	1.26 µM (active)	
CC1CC(O)CC(C)(C)C1 (stereo unspecified)	inactive	inactive	inactive	inactive	inactive	inactive	inactive	inactive	inactive	inactive
C[C@H](CCCC(C)(C)O)[C@H]1CC[C@H]2[C@@H]3CC=C4C[C@@H](O)CC[C@]4(C)[C@H]3CC[C@]12C	inactive	11.2 µM (active)	inactive	inactive	inactive	inactive	inactive	inactive	inactive	inactive
O=C(NNCNNC(=O)c1ccncc1)c1ccncc1	inactive	inactive	inactive	inactive	inactive	inactive	inactive	inactive	inactive	inactive
CN1C(=O)C[C@@H](C(=O)N[C@@H](Cc2cnc[nH]2)C(=O)N2CCC[C@H]2C(N)=O)NC1=O	inactive	inactive	inactive	inactive	inactive	inactive	inactive	inactive	inactive	inactive
FC(F)(F)COCC(F)(F)F	inactive	inactive	inactive	inactive	inactive	inactive	inactive	inactive	inactive	inactive
CC(C)(COP(=O)(O)OP(=O)(O)OC[C@H]1O[C@@H](n2cnc3c(N)ncnc32)[C@H](O)[C@@H]1OP(=O)(O)O)C(O)C(=O)NCCC(=O)NCCS (stereo partly specified)	inactive	inactive	inactive	inactive	inactive	inactive	inactive	inactive	inactive	inactive
OC1OC[C@@H](O)[C@H](O)[C@@H]1O (stereo partly specified)	inactive	inactive	inactive	inactive	inactive	inactive	inactive	inactive	inactive	inactive
CCOc1ccc(NC(=S)Nc2ccc(OCC)cc2)cc1	inactive	inactive	inactive	inactive	inactive	inactive	inactive	inactive	inactive	inactive
